Screening data as filed in PubChem.
In the library only some 7.9% were active in any assay of this set; here they are far more common.
HT1080 IDH1KD tx = HT-1080 IDH1 knockdown cell toxicity (counter line) | hit rate 2% among 360,000 | Potency, µM (highest dose often 46.1 µM), most hits filed as cytotoxic | HT-1080 IDH1 knockdown viability, ATP luminescence, 48 h
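IDH1KD HT-1080 cells, 750/well, RPMI + 5% FBS; compound pinned after 2 h settling; 48 h, 37 °C; CellTiter-Glo luminescence; % activity normalised to DMSO and no-cell wells; curves fitted, classed by r2 and efficacy.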
SW480 rereplic = induces DNA re-replication in SW480 colon adenocarcinoma cells; SW480 DNA re-replication, Hoechst DNA content imaging, 48 h; hit rate 1.8% among 340,000; Potency, µM (highest dose often 46.1 µM), hits mostly activators; note: nearly all actives have a fitted effect of over 55% in size
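Quantitative HTS format with DMSO vehicle controls; 48 hr drug incubation at 37 C, then 40 min Hoechst staining and scanning imager measurement at 405 nm excitation.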
MCF10A rerep = DNA re-replication induction in MCF 10a cells. AID 624296. hit rate 2.9% among 350,000. Potency, µM (highest dose often 46.1 µM), usual class: activators. MCF 10A DNA re-replication, Hoechst nuclear intensity, 48 h; note: nearly all actives have a fitted effect of over 50% in size
KB-3-1 tox = KB-3-1 parental cell cytotoxicity; KB-3-1 viability, CellTiter-Glo ATP luminescence, 72 h; Potency, µM (titrated, usually from 46.1 µM), most hits filed as cytotoxic; hit rate 1.4% among 400,000; note: nearly all actives have a fitted effect of over 60% in size
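KB-3-1 cells, DMEM (no phenol red) + 10% FBS; compound by pin transfer, 72 h, 37 °C. Readout: CellTiter-Glo luminescence after 10 min. Data normalized, curve-fitted.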
HT1080-NT tox = kills 2HG-producing HT-1080-NT fibrosarcoma cells | Potency, µM (titrated, usually from 46.1 µM), most hits filed as cytotoxic | hit rate 1.6% among 360,000 | HT-1080-NT fibrosarcoma viability, CellTiter-Glo ATP luminescence, 48 h;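 note: NT is the 2HG producing partner of a matched IDH1 knockdown line; nearly all actives have a fitted effect of over 55% in size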
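Compounds were tested in concentration-response format on HT-1080-NT cells for 48 hours at 37 degrees C. Cell viability came from CellTiter-Glo luminescence; curves were classified by r2, response magnitude and activity.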
KB-V1 MDR tox = kills drug-selected multidrug resistant KB-V1 cells; KB-V1 MDR cells viability, CellTiter-Glo, 72 h; Potency, µM (top dose mostly 46.1 µM), most hits filed as cytotoxic; hit rate 3.4% among 400,000; AID 1347076; note: nearly all actives have a fitted effect of over 60% in size
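Potencies derive from concentration-effect curves fitted to normalized luminescence (CellTiter-Glo) of KB-V1 cells treated for 72 h at 37 degrees C in phenol-red-free DMEM containing 10% FBS.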
Of the large screens only hits and unclear results are named; the others gave an inactive call. Calls come from the whole dose curve; as a rule, active = well fitted curve in the direction sought with a large enough effect; inconclusive = small, poorly fitted or top-dose-only effect, or another doubt; inactive = no such curve, though single readings can be large; an effect the other way counts as inactive or inconclusive.

Cc1ccc(NC(=O)C2CCN(S(=O)(=O)c3cnc[nH]3)CC2)cc1C	none
CCN(CC)S(=O)(=O)c1ccc(N/N=C/c2cccnc2)nc1	KB-V1 MDR tox inconclusive
Cc1cc(C)c(NC(=O)CSc2nnc(-c3ccncc3)n2Cc2ccco2)c(Cl)c1	KB-3-1 tox inconclusive, KB-V1 MDR tox 23µM
COc1ccccc1N(Cc1ccccc1)S(=O)(=O)c1cccc(C(=O)O)c1	none
COc1cc(/C=N/NC(=O)c2ccc(NC(=O)C3CCCCC3)cc2)ccc1O	HT1080 IDH1KD tx 12µM, HT1080-NT tox inconclusive
O=S(=O)(Nc1ccc(Cl)nn1)c1ccccc1	SW480 rereplic inconclusive, MCF10A rerep 13µM
CCN1c2ccccc2-c2nc(SCC(=O)Nc3cccc(C(F)(F)F)c3)ncc2S1(=O)=O	none (no result: HT1080 IDH1KD tx, SW480 rereplic, MCF10A rerep, HT1080-NT tox)
Cc1ccc(-c2ccc(SCC(=O)NCC3CCCO3)nn2)cc1 (stereo unspecified)	KB-V1 MDR tox inconclusive
Cn1c(=N)n(CC(=O)c2ccc(Br)s2)c2ccccc21	HT1080 IDH1KD tx inconclusive, KB-3-1 tox inconclusive, HT1080-NT tox 26µM, KB-V1 MDR tox inconclusive
Cc1ccc(C(C[N+](=O)[O-])Sc2ccc(N)cc2)cc1 (stereo unspecified)	HT1080 IDH1KD tx 16.4µM, SW480 rereplic inconclusive, MCF10A rerep 7.31µM, HT1080-NT tox inconclusive, KB-V1 MDR tox inconclusive
c1ccc(-c2noc(C34CC5CC(CC(C5)C3)C4)n2)cc1	MCF10A rerep 12µM
COc1ccc2cc1Oc1ccc(cc1)C[C@H]1c3c(cc(OC)c4c3Oc3c(ccc5c3[C@H](C2)N(C)CC5)O4)CCN1C	SW480 rereplic inconclusive, MCF10A rerep inconclusive, KB-V1 MDR tox inconclusive
Cc1nnc(SC(C)C(=O)NC2CCCCC2)s1 (stereo unspecified)	none
Cc1nc(NC(=O)/C=C/c2ccco2)sc1C	HT1080 IDH1KD tx inconclusive, SW480 rereplic 8.2µM, MCF10A rerep inconclusive, KB-3-1 tox 4.1µM, KB-V1 MDR tox inconclusive
CN(C)CCNC(=O)c1cccc2[nH]c(-c3ccncc3)nc12	HT1080 IDH1KD tx inconclusive, SW480 rereplic inconclusive
COC(=O)C1=C(C)Nc2c(c(=O)n(C)c(=O)n2C)C1c1ccncc1 (stereo unspecified)	none
Cn1cnc([N+](=O)[O-])c1Sc1nc(N)nc2c1ncn2Cc1ccccc1	MCF10A rerep inconclusive, KB-3-1 tox inconclusive
Cc1oc(-c2ccc(Cl)cc2)nc1CN1CCCC(C(=O)NCc2cccnc2)C1 (stereo unspecified)	HT1080 IDH1KD tx inconclusive, KB-3-1 tox 2.6µM, HT1080-NT tox inconclusive, KB-V1 MDR tox 2.3µM
CC(=O)c1ccc(OCC(=O)c2cc(C)n(-c3ccc4c(c3)OCO4)c2C)cc1	HT1080 IDH1KD tx inconclusive, KB-3-1 tox inconclusive, KB-V1 MDR tox 8.2µM
OCCN1CCN(CCC=C2c3ccccc3Sc3ccc(Cl)cc32)CC1	none (no result: HT1080 IDH1KD tx, KB-3-1 tox, HT1080-NT tox, KB-V1 MDR tox)
COc1ccc(-c2ccc(C(=O)NCc3ccc(N4CCN(C)CC4)cc3)c3occc23)c(C)c1	HT1080 IDH1KD tx inconclusive, KB-3-1 tox inconclusive, HT1080-NT tox 23.1µM (no result: SW480 rereplic, MCF10A rerep)
Cc1cc(C(=O)CSc2nnc(-c3ccco3)o2)c(C)n1-c1ccc2c(c1)OCCO2	MCF10A rerep inconclusive, KB-V1 MDR tox inconclusive
O=C(CCc1ccc(S(=O)(=O)NCc2ccccc2)cc1)NCc1ccco1	KB-V1 MDR tox 20.6µM
O=C(N/N=C/c1ccccc1)NC1CCCCC1	KB-V1 MDR tox 16µM
Oc1ccccc1Nc1nc(NCc2ccccc2)c2ccccc2n1	HT1080 IDH1KD tx inconclusive, MCF10A rerep 16µM, KB-3-1 tox 23µM, HT1080-NT tox inconclusive, KB-V1 MDR tox 21µM
CC(C)c1ccc(N(C(=O)c2snc(C(N)=O)c2N)C(C(=O)NCC2CCCO2)c2ccc(N(C)C)cc2)cc1 (stereo unspecified)	HT1080 IDH1KD tx inconclusive, MCF10A rerep inconclusive, KB-3-1 tox inconclusive, KB-V1 MDR tox 21µM
O=C(CSc1nnc(-c2ccc3c(c2)OCO3)n1-c1ccccc1)c1ccc(Cl)cc1	KB-V1 MDR tox 16.4µM
Cc1ccc(NCc2cc3cc4c(cc3n(CC(=O)Nc3ccc(F)cc3F)c2=O)OCCO4)cc1	KB-3-1 tox inconclusive (no result: HT1080 IDH1KD tx, SW480 rereplic, MCF10A rerep, HT1080-NT tox)
Cc1ccc(-c2cnc3ccccc3n2)cc1C	MCF10A rerep 18µM
CCc1cc(C(=O)Nc2cnn(Cc3ccc(F)cc3)c2)no1	none (no result: HT1080 IDH1KD tx, SW480 rereplic, MCF10A rerep, HT1080-NT tox)
COc1ccc(-c2cc(C(=O)NCC3CCCO3)c3ccccc3n2)cc1 (stereo unspecified)	none
CCOC(=O)c1c(-c2ccccc2)csc1NC(=O)c1ccc(S(=O)(=O)N2CCOCC2)cc1	SW480 rereplic inconclusive, MCF10A rerep 12µM
Cc1ccc(C(C2C(=O)CC(C)(C)CC2=O)C2C(=O)CC(C)(C)CC2=O)s1	MCF10A rerep 18.4µM, HT1080-NT tox inconclusive
CCCC(=O)NC(Nc1ccc(S(=O)(=O)Nc2cc(C)on2)cc1)(C(F)(F)F)C(F)(F)F	none
CC12CCC(c3c(C(=O)Nc4nccs4)nn(-c4ccccc4)c31)C2(C)C (stereo unspecified)	HT1080 IDH1KD tx 14µM, HT1080-NT tox inconclusive
COc1ccc(-c2cc3nc(C4CCN(C(=O)OC(C)(C)C)CC4)c(C(=O)Nc4cc(C)cc(C)c4)cn3n2)cc1	none (no result: HT1080 IDH1KD tx, SW480 rereplic, MCF10A rerep, HT1080-NT tox)
CC(C)(C)c1ccc(C(=O)C2CC2)cc1	none (no result: SW480 rereplic, MCF10A rerep)
Fc1ccc(-[n+]2nc(Nc3ccccc3)sc2-c2ccc(OCc3ccccc3)cc2)cc1	MCF10A rerep 1.3µM, KB-3-1 tox inconclusive
Cc1cccc(NC(=O)CSc2nnc([C@@H]3CCCN3C(=O)OC(C)(C)C)o2)c1C	KB-3-1 tox 20.6µM, KB-V1 MDR tox inconclusive
CCN(CC)C(=O)CSc1nnc2nnc3cc(Cl)ccc3n12	HT1080 IDH1KD tx inconclusive, KB-3-1 tox inconclusive, HT1080-NT tox inconclusive, KB-V1 MDR tox inconclusive
COc1ccc(OC)c(CCNC(=O)c2sc3nc4n(c(=O)c3c2C)CCC4)c1	MCF10A rerep inconclusive, KB-3-1 tox inconclusive
